The other results are listed elsewhere or left out. No count for the full screen is at hand.

To fix the notation:
B1: VH:VL chains; a variant is named by its letters at X, in order (parent)
chain 1: QVQLVQSGAEVKKPGASVKVSCKASGYTFTDYXMHWVRQAPGQGLEWMGXVNPNXXXTTYNQKFEGRVTMTTDTSTSTAYMELRSLRSDDTAVYYCARXNXLDXWGQGTTVTVSS
chain 2: DIQMTQSPSSLSASVGDRVTITCSVSSSVSSIYLHWYQQKPGKAPKLLIYSTSNLASGVPSRFSGSGSGTDFTLTISSLQPEDFATYYCQVYSGYPLTFGGGTKVEIK

The assay covers variants of B1. Briefly: yeast display scFab, FACS + sequencing. The settings on record: with MET. The essentials:
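A heavy-chain CDR mutant scFab library on yeast was enriched magnetically with HGFR-Fc-coated Protein A beads for two rounds and then by FACS after labelling with 1 nM HGFR-Fc and anti-Myc in PBSB with 1% milk for 3 h at room temperature, gating the top 50% antigen-positive cells. Antigen binding was judged positive if a sequence turned up in both antigen-positive deep-sequencing samples and negative if it turned up only in the input.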
Take FRARSSGF: the antigen binding call is reported as “binds”. On to DGGKNSVD, for which the antigen binding call was “no binding”. The result for VEGGGFSV reads “no binding”; that for VEAGDDAV, “no binding”. As for ATAGSDGV, the antigen binding call is recorded as “no binding”.

On to DAARGDGA, for which the antigen binding call is “no binding”. The entry for VKGRSDVY is “no binding”; for FRGRGSVF it is “binds”; for FRGRGALF it is “binds”.

In the case of FRGRGSLF, the antigen binding call is “binds”. For the variant FRKRGSVF, the antigen binding call was “binds”. The result for ARAAGDVF reads “no binding”; that for YRGGSSGY, “binds”. The result for YRGAGSGS reads “binds”; that for YRGAGSGY, “binds”; that for YRGAGSGD, “binds”. The entry for AERRDDGA is “no binding”; for VAGGGAGV it is “no binding”; for YAGGDDSA it is “no binding”. In the case of VTTKSFGV, the antigen binding call is recorded as “no binding”. The result for YRGAGYGS reads “no binding”. The result for YRGAGAGS reads “binds”; that for ARGAGYGS, “no binding”. Regarding YRGAGAVS, the antigen binding call is “binds”. Take YRGAGAVY: the antigen binding call is recorded as “binds”. YRGAGAWS: the antigen binding call is given as “binds”. The entry for YAGAGAVY is “no binding”; for DEETNSGA it is “no binding”.

On to AREGDDVA, for which the antigen binding call is recorded as “no binding”. The result for YRGRAAVS reads “binds”; that for YTGTSAVS, “no binding”.

With YARRAAVS, the antigen binding call was “no binding”. The result for YRGGGSGS reads “binds”. Turning to YRGRGFAY, the antigen binding call was “binds”. YRGRGFAD: the antigen binding call is given as “binds”.

Consider YRGRGYAY, for which the antigen binding call is “binds”. The entry for YAAGGFAY is “no binding”; for YRGGGFAD it is “binds”; for YKGAAFAD it is “no binding”. With VATGDDVA, the antigen binding call was “no binding”. The result for SATKTVVV reads “no binding”. With VTGEDSGV, the antigen binding call was “no binding”.

As for SKGASFAY, the antigen binding call was “no binding”.

Take YKGRGFAY: the antigen binding call is given as “binds”. The result for DTGTGDSA reads “no binding”. The entry for DAGGGDVV is “no binding”. Consider VEGGNDGA, for which the antigen binding call is “no binding”. For the variant YAGGGDWA, the antigen binding call was “no binding”. For the variant YRKRGDVV, the antigen binding call is given as “binds”. Consider YRKGSSGV, for which the antigen binding call is on record as “binds”. The entry for YRKRGSLV is “binds”.

For YRKRGSVV, the antigen binding call was “binds”. Regarding DREEGDVV, the antigen binding call is reported as “no binding”.

As for DAGGDDGA, the antigen binding call was “no binding”. The result for AARADAVY reads “no binding”; that for DARETFLD, “no binding”. In the case of SGREGDWD, the antigen binding call was “no binding”. Consider YRKGGSGV, for which the antigen binding call is recorded as “binds”. Take YRKRGSLY: the antigen binding call is given as “binds”. The entry for VEKGGSGV is “no binding”; for YRKRGVGV it is “no binding”; for VRKGGSGV it is “binds”. Take YRKRGSGV: the antigen binding call is recorded as “binds”.

Regarding DGGGASSA, the antigen binding call is “no binding”. For the variant YTAGSDGA, the antigen binding call was “no binding”.

For SEARSDAD, the antigen binding call is reported as “no binding”. The entry for VEGGGDVY is “no binding”; for VAEKGDGV it is “no binding”. Consider VTAGDDGV, for which the antigen binding call was “no binding”. For the variant YKKGAAGF, the antigen binding call is given as “binds”. In the case of YGTAAFGF, the antigen binding call is on record as “no binding”. For YARADDVF, the antigen binding call is “no binding”. The result for VKRGDDVV reads “no binding”; that for YKRGSSGF, “binds”; that for YKRGDAVF, “binds”.

As to YKRGSAGF, the antigen binding call is reported as “binds”. The result for VGGGAAGF reads “no binding”; that for FGKGGFGY, “no binding”. Turning to YKRGDSGF, the antigen binding call is given as “binds”.

For the variant YARADSGD, the antigen binding call is “no binding”. The result for YAARASGF reads “no binding”; that for YATEDSGF, “binds”. For the variant AGTKADVV chain 1 G108S, the antigen binding call is reported as “no binding”. The result for VGTKGSSA reads “no binding”; that for DATGGSSY, “no binding”. Consider YKGKGSSY, for which the antigen binding call is given as “binds”.

Regarding YKTKGSSY, the antigen binding call was “binds”.

With YKGKGSLY, the antigen binding call is reported as “binds”. The entry for VKGKGDVY is “no binding”. The entry for FRAKGSAD is “binds”; for FKGKGSAD it is “binds”; for YAGKTSAD it is “no binding”.

On to FKGRGSAA, for which the antigen binding call is “binds”. For the variant FRGKGSAD, the antigen binding call was “binds”. For YRGKSSAD, the antigen binding call was “binds”. The entry for DAAGASVD is “no binding”. Take YTKGTSVA chain 1 E65K: the antigen binding call was “no binding”. The entry for DKEGGFGV is “no binding”; for DEGGTDGS it is “no binding”; for SRATAYSD it is “no binding”.

On to YRGKGSAD, for which the antigen binding call is listed as “binds”.

For VEGAADVD, the antigen binding call is “no binding”.

Consider VTGGGASF, for which the antigen binding call is “no binding”.

For the variant YRKGSSVS, the antigen binding call is recorded as “binds”. The result for YRKGGSVS reads “binds”; that for YRKRGSVF, “binds”. The entry for YRTRSSVS is “binds”. The result for DTKGDSVS reads “no binding”.

Values taken from the emibetuzumab library of Makowski et al. (2022).
